Test systems include RIOK1; RIOK2; RIOK3; RIPK1; RIPK2; RIPK4; RIPK5; ROCK1; ROCK2; ROS1.
Common to all, as to settings: concentration: 1 μM, replicates: in singlicate; n = 1
For assay [1], the system named is RPS6KA4(Kin.Dom.1-N-terminal).
Assay [2] has as its system RPS6KA4(Kin.Dom.2-C-terminal).
The subject of assay [3] is RPS6KA5(Kin.Dom.1-N-terminal).
The subject of assay [4] is RPS6KA5(Kin.Dom.2-C-terminal).
The subject of assay [5] is T1, RSK1(Kin.Dom.1-N-terminal).
T1 construct: gene RPS6KA1

In assay [6] the test system is T2, RSK1(Kin.Dom.2-C-terminal).
T2 construct: gene RPS6KA1

For assay [7], the system named is T3, RSK2(Kin.Dom.1-N-terminal).
T3 construct: gene RPS6KA3

Assay [8] deals with T4, RSK2(Kin.Dom.2-C-terminal).
T4 construct: gene RPS6KA3

Assay [9] relates to T5, RSK3(Kin.Dom.1-N-terminal).
T5 construct: gene RPS6KA2

Assay [10] relates to T6, RSK3(Kin.Dom.2-C-terminal).
T6 construct: gene RPS6KA2
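Note: KINOMEscan kinase panel screen.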

Turning to `O=C(Nc1cccc(-c2nn3ccccc3c2-c2ccnc(Nc3cccc(C(F)(F)F)c3)n2)c1)c1c(F)cccc1F` [GSK292658], the “%Inh” value is given as 17% in the assay with RIOK1; 6% in the assay on RIOK2; 0% with RIOK3; 7% in the assay with RIPK1; 63% with RIPK2; 0% in the assay on RIPK4. Further, the “%Inh” value amounted to 0% in the assay with RIPK5; 0% with ROCK1; 1% with ROCK2; 0% in the assay with ROS1; 10% in assay [1]; 0% in assay [2]. For the same molecule, the “%Inh” value in assay [3] is 18%; in assay [4] it was 0%; in assay [5], 81%; in assay [6] it was 0%; in assay [7], 3%; in [8] it was 5%. Besides, the “%Inh” value in [9] came out at 0%; in assay [10], 14%.

`NCCCC(NC(=O)c1cc(Br)c(-c2ccnc3[nH]ccc23)s1)c1ccccc1.O=C(O)C(F)(F)F.O=C(O)C(F)(F)F` (centres unmarked) [GSK1287544]: the “%Inh” value in the assay on RIOK1 is on record as 91.8%; in the assay with RIOK2, 66%; in the assay with RIOK3, 76%; in the assay on RIPK1, 53%; with RIPK2, 0%; with RIPK4, 6%. Besides, the “%Inh” value in the assay with RIPK5 turned out to be 1%; with ROCK1 it was 99.4%; with ROCK2, 92.8%; in the assay on ROS1 it was 10%; in [1] it was 53%; in assay [2] it was 1%. In addition, the “%Inh” value in assay [3] turned out to be 51%; in [4] it was 5%; in assay [5] it was 0%; in assay [6], 0%; in assay [7], 29%; in assay [8], 0%. The “%Inh” value in assay [9] was 12%; in assay [10], 0%.

`COc1cc2c(cc1OCCN1CCNCC1)ncc1c3ccc(C#N)cc3[nH]c21`: the “%Inh” value is 82% with RIOK1; 12% in the assay with RIOK2; 93.9% with RIOK3; 0% in the assay on RIPK1; 16% in the assay with RIPK2; 41% in the assay with RIPK4. The “%Inh” value in the assay on RIPK5 is reported as 28%; in the assay on ROCK1 it was 99.2%; with ROCK2, 99.7%; with ROS1, 0%; in assay [1], 0%; in assay [2], 20%. Also, the “%Inh” value was determined as 0% in [3]; 38% in [4]; 13% in [5]; 12% in assay [6]; 54% in [7]; 0% in [8]. In addition, the figures for the “%Inh” value in assay [9] and in assay [10] were 16% and 0%, respectively.

For the molecule `Cn1cc(-c2[nH]c3cc(NC(=O)[C@H](N)C4CCCCC4)cc4c3c2C=NNC4=O)cn1`, the “%Inh” value with RIOK1 was determined as 93.7%; in the assay on RIOK2, 21%; with RIOK3, 88%; in the assay with RIPK1 it was 0%; in the assay on RIPK2, 2%; with RIPK4, 87%. Also, the “%Inh” value is on record as 25% with RIPK5; 85% in the assay on ROCK1; 91.8% in the assay on ROCK2; 37% in the assay with ROS1; 96.8% in assay [1]; 96.2% in assay [2]. Further, the “%Inh” value was 34% in [3]; 59% in assay [4]; 60% in [5]; 72% in assay [6]; 85% in assay [7]; 0% in assay [8]. For the same molecule, the “%Inh” value in [9] is listed as 65%; in [10] it was 5%.

For the molecule `c1ccc(Oc2ccc(Nc3ccnc4cc(-c5ccc(CNCCN6CCOCC6)o5)ccc34)cc2)nc1` [GW567145], the “%Inh” value in the assay on RIOK1 was 0%; in the assay with RIOK2, 0%; in the assay on RIOK3, 0%; in the assay on RIPK1, 0%; in the assay with RIPK2 it was 93.5%; in the assay with RIPK4, 0%. Further, the “%Inh” value in the assay with RIPK5 was determined as 1%; with ROCK1, 4%; with ROCK2 it was 40%; in the assay on ROS1, 0%; in assay [1] it was 0%; in [2], 0%. The “%Inh” value in [3] is given as 0%; in [4] it was 0%; in assay [5], 93.3%; in assay [6], 0%; in assay [7] it was 0%; in assay [8], 0%. The “%Inh” value in assay [9] and in [10] was 0% throughout.

Consider `FC(F)(F)c1ccc(/C=C/c2cncnc2Nc2ccc3[nH]c(Cc4ccccc4)nc3c2)cc1` [GW709199], for which the “%Inh” value with RIOK1 is recorded as 33%; in the assay on RIOK2, 0%; with RIOK3, 2%; with RIPK1, 11%; in the assay with RIPK2, 11%; with RIPK4 it was 0%. Besides, the “%Inh” value was 0% in the assay with RIPK5; 0% in the assay with ROCK1; 0% in the assay with ROCK2; 0% in the assay on ROS1; 25% in [1]; 0% in assay [2]. The “%Inh” value in [3] turned out to be 0%; in assay [4], 6%; in assay [5] it was 3%; in [6], 0%; in assay [7], 11%; in assay [8], 48%. In addition, the “%Inh” value amounted to 13% in assay [9] and 0% in assay [10].

`CN(C)S(=O)(=O)c1cc(-c2ccc3nccc(-c4cccc(S(N)(=O)=O)c4)c3c2)cnc1N` [GSK1669921]: the “%Inh” value came to 36% in the assay with RIOK1; 23% in the assay on RIOK2; 21% with RIOK3; 4% in the assay with RIPK1; 8% with RIPK2; 9% in the assay on RIPK4. In addition, the “%Inh” value with RIPK5 is given as 26%; in the assay on ROCK1, 0%; in the assay with ROCK2 it was 0%; in the assay with ROS1, 0%; in assay [1], 15%; in assay [2] it was 0%. The “%Inh” value in [3] is given as 16%; in assay [4], 0%; in assay [5], 0%; in assay [6] it was 10%; in [7], 21%; in assay [8], 76%. Besides, the entries for the “%Inh” value in assay [9] and in assay [10] were 2% and 28%, respectively.

As for `COCCOCCOc1cc2ncc3c4ccc(C#N)cc4[nH]c3c2cc1OC`, the “%Inh” value in the assay on RIOK1 was 99.4%; with RIOK2, 0%; with RIOK3, 83%; with RIPK1, 20%; in the assay on RIPK2, 0%; in the assay on RIPK4, 17%. Also, the “%Inh” value in the assay with RIPK5 came to 0%; with ROCK1, 96.9%; with ROCK2, 99.2%; with ROS1 it was 51%; in [1], 0%; in assay [2], 0%. Further, the “%Inh” value is on record as 0% in assay [3]; 44% in [4]; 0% in assay [5]; 0% in assay [6]; 79% in assay [7]; 2% in assay [8]. Moreover, the “%Inh” value is 46% in assay [9] and 8% in [10].

For `COC(=O)Nc1nc2cc(Oc3ccc(NC(=O)Nc4cc(C(F)(F)F)ccc4F)cn3)ccc2[nH]1.Cl.Cl` [GW681170], the “%Inh” value is reported as 0% in the assay with RIOK1; 0% in the assay on RIOK2; 14% with RIOK3; 41% in the assay on RIPK1; 58% in the assay with RIPK2; 0% in the assay on RIPK4. Moreover, the “%Inh” value in the assay with RIPK5 was found to be 0%; in the assay with ROCK1, 51%; with ROCK2, 46%; in the assay on ROS1, 27%; in assay [1], 9%; in [2], 0%. The “%Inh” value came out at 21% in [3]; 7% in [4]; 0% in [5]; 50% in assay [6]; 0% in [7]; 0% in assay [8]. Besides, the “%Inh” value was 0% in assay [9] and 17% in assay [10].

On to `Fc1ccc(-c2ncn(C3CCNCC3)c2-c2ccnc(Oc3ccc(-c4ccccc4)cc3)n2)cc1` [SB-245391], for which the “%Inh” value stood at 7% with RIOK1; 0% in the assay on RIOK2; 5% in the assay with RIOK3; 0% with RIPK1; 70% in the assay with RIPK2; 34% in the assay with RIPK4. Also, the “%Inh” value is 33% in the assay with RIPK5; 0% in the assay on ROCK1; 7% in the assay on ROCK2; 0% in the assay on ROS1; 12% in assay [1]; 0% in assay [2]. Also, the “%Inh” value in assay [3] turned out to be 0%; in [4], 6%; in assay [5], 27%; in assay [6], 0%; in [7], 34%; in assay [8], 41%. Further, the “%Inh” value in assay [9] and in [10] was 0% throughout.
